Measurements published in the supplement of paper PMC3414501.
Where a name gives a salt, the structure may show the parent alone.

These compounds were tested on S. cerevisiae NKY1551 his4x/his4B, sporulating (assay: HIS4 meiotic recombination assay sensitivity score (z-score vs DMSO controls); higher = stronger inhibition of sporulation/recombination, active = hit call of the paper).
Method: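 NIH Clinical Collection compounds were added 1:100 from stock (about 100 µM final) to S. cerevisiae. Growth: average doubling time (AvgG) over 24 h of BY4741 (wild-type) or AD1-9 (drug-efflux-pump deficient) in rich media. HIS4: the his4x/his4B heteroallelic recombination reporter strain (SK1) was sporulated 5 h with compound at 30°C, then colony density was read on -his plates after 48 h. Sensitivity score = (compound − mean of 8 DMSO controls)/SD of DMSO controls. Hit cutoffs are >2 for growth and >5 for sporulation.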
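Note: active if sensitivity score above 5.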

| Compound | HIS4 meiotic recombination assay sensitivity score |
| --- | --- |
| CN(C)CCC(c1ccc(Cl)cc1)c1ccccn1 (stereo not given) [Chlorpheniramine] (stock concentration (mM, diluted 1:100): 10) | 5.73 (active) |
| OCc1cccnc1 [3-Pyridinemethanol] (stock concentration (mM, diluted 1:100): 10) | 0.73 (inactive) |
| CC(C)(C)NC(=O)[C@H]1CC[C@H]2[C@@H]3CC[C@H]4NC(=O)C=C[C@]4(C)[C@H]3CC[C@]12C [Finasteride] (stock concentration (mM, diluted 1:100): 10) | 3.09 (inactive) |
| Fc1ccc([C@@H]2CCNC[C@H]2COc2ccc3c(c2)OCO3)cc1 [Paroxetine] (stock concentration (mM, diluted 1:100): 8.8) | 9.22 (active) |
| CCC1=C(C)CN(C(=O)NCCc2ccc(S(=O)(=O)NC(=O)N[C@H]3CC[C@H](C)CC3)cc2)C1=O [Glimepiride] (stock concentration (mM, diluted 1:100): 7.7) | 1.27 (inactive) |
| CC(C)OC(=O)CCC/C=C\C[C@@H]1[C@@H](CC[C@@H](O)CCc2ccccc2)[C@H](O)C[C@@H]1O [Latanoprost] (stock concentration (mM, diluted 1:100): 10.3) | 0.65 (inactive) |
| CC(COc1ccccc1Cc1ccccc1)N1CCCCC1 (stereo not given) [Benproperine phosphate] (stock concentration (mM, diluted 1:100): 10) | 7.79 (active) |
| COC(=O)C1=C(C)NC(C)=C(C(=O)OCC(C)C)C1c1ccccc1[N+](=O)[O-] (stereo not given) [Nisoldipine] (stock concentration (mM, diluted 1:100): 10) | -2.61 (inactive) |
| CC[N+](C)(CC)CCOC(=O)C(O)(c1ccccc1)C1CCCCC1 (stereo not given) [Oxyphenonium bromide] (stock concentration (mM, diluted 1:100): 10) | 1.35 (inactive) |
| CN1C2CCCC1CC(NC(=O)c1nn(C)c3ccccc13)C2 (stereo not given) [Granisetron hydrochloride] (stock concentration (mM, diluted 1:100): 9) | 0.28 (inactive) |
| CC(C)NCC(O)COc1ccc(CCOCC2CC2)cc1 (stereo not given) [Betaxolol hydrochloride] (stock concentration (mM, diluted 1:100): 10) | -0.58 (inactive) |
| OCCOCCN1CCN(C2=Nc3ccccc3Sc3ccccc32)CC1 [Quetiapine hemifumarate] (stock concentration (mM, diluted 1:100): 7.7) | 5.3 (active) |
| Nc1c2c(nc3c1CCC3)CCCC2 [Amiridine] (stock concentration (mM, diluted 1:100): 10) | 1.51 (inactive) |
| CN1CCN(CCCN2c3ccccc3Sc3ccc(Cl)cc32)CC1 [Prochlorperazine] (stock concentration (mM, diluted 1:100): 10.4) | -2.14 (inactive) |
| COCCOC(=O)C1=C(C)NC(C)=C(C(=O)OC(C)C)C1c1cccc([N+](=O)[O-])c1 (stereo not given) [Nimodipine] (stock concentration (mM, diluted 1:100): 10) | 4.27 (inactive) |
| CC(CCCCC(=O)Nc1ccc(C(F)(F)F)cc1)NCCc1cnc[nH]1 (stereo not given) (stock concentration (mM, diluted 1:100): 10) | -0.79 (inactive) |
| COc1ccc2c3c1O[C@H]1C[C@@H](O)C=C[C@@]31CCN(C)C2 [Galanthamine] (stock concentration (mM, diluted 1:100): 8.8) | -0.9 (inactive) |
| CN1CCN(c2nc3cc(C(F)(F)F)ccc3n3cccc23)CC1 (stock concentration (mM, diluted 1:100): 10) | -0.17 (inactive) |
| COC(=O)Nc1nc2cc(C(=O)c3ccc(F)cc3)ccc2[nH]1 [Flubendazole] (stock concentration (mM, diluted 1:100): 10) | -2.01 (inactive) |
| CC(C(=O)O)c1ccc(-c2ccccc2)c(F)c1 (stereo not given) [Flurbiprofen] (stock concentration (mM, diluted 1:100): 11.4) | -0.16 (inactive) |

| Compound | HIS4 meiotic recombination assay sensitivity score |
| --- | --- |
| CC(C)NCC(O)COc1ccc(COCCOC(C)C)cc1 (stereo not given) [Bisoprolol fumarate] (stock concentration (mM, diluted 1:100): 8.5) | -0.11 (inactive) |
| CN(C)CC[C@@H](c1ccc(Br)cc1)c1ccccn1 [Dexbrompheniramine maleate] (stock concentration (mM, diluted 1:100): 7.3) | 7.19 (active) |
| C[C@]12CCC(=O)C=C1CC[C@@H]1[C@@H]2C(=O)C[C@@]2(C)[C@H]1CC[C@]2(O)C(=O)CO [Cortisone] (stock concentration (mM, diluted 1:100): 10) | -0.95 (inactive) |
| CCN1CCCC1CNC(=O)c1cc(S(=O)(=O)CC)c(N)cc1OC (stereo not given) [Amisulpride] (stock concentration (mM, diluted 1:100): 10) | -0.66 (inactive) |
| CC(C)[C@H](N)C(=O)OCCOCn1cnc2c(=O)nc(N)[nH]c21 [Valaciclovir hydrochloride] (stock concentration (mM, diluted 1:100): 9) | 0.04 (inactive) |
| Cc1[nH]c(=O)c(C#N)cc1-c1ccncc1 [Milrinone] (stock concentration (mM, diluted 1:100): 10.1) | -0.23 (inactive) |
| CCN1CCN(c2cc3c(cc2F)c(=O)c(C(=O)O)cn3C2CC2)CC1 [Enrofloxacin] (stock concentration (mM, diluted 1:100): 10) | 1.36 (inactive) |
| C[C@@H]1O[C@@H](OC[C@H]2O[C@@H](Oc3c(-c4ccc(O)c(O)c4)oc4cc(O)cc(O)c4c3=O)[C@H](O)[C@@H](O)[C@@H]2O)[C@H](O)[C@H](O)[C@H]1O [Rutin] (stock concentration (mM, diluted 1:100): 10) | -1.04 (inactive) |
| CN1CCCCC1CCN1c2ccccc2Sc2ccc([S+](C)[O-])cc21 (stereo not given) [Mesoridazine] (stock concentration (mM, diluted 1:100): 10) | -1.59 (inactive) |
| C[C@]12C=CC(=O)C=C1CC[C@@H]1[C@@H]2[C@@H](O)C[C@@]2(C)[C@H]1CC[C@]2(O)C(=O)COC(=O)CCC(=O)O (stock concentration (mM, diluted 1:100): 10) | -0.86 (inactive) |
| Cc1occc(=O)c1O [Maltol] (stock concentration (mM, diluted 1:100): 10) | 0.46 (inactive) |
| CC(=O)OCC(=O)NCCCOc1cccc(CN2CCCCC2)c1 [Roxatidine acetate hydrochloride] (stock concentration (mM, diluted 1:100): 9.1) | -1.59 (inactive) |
| O=C(O[C@H]1[C@H](Oc2ccccc2COC(=O)C2(O)C=CCCC2=O)O[C@H](CO)[C@@H](O)[C@@H]1O)c1ccccc1 (stereo not given in full) [Tremulacin] (stock concentration (mM, diluted 1:100): 10) | -1.23 (inactive) |
| CN(C)CCc1c[nH]c2ccc(C[C@H]3COC(=O)N3)cc12 [Zolmitriptan] (stock concentration (mM, diluted 1:100): 10) | 0.22 (inactive) |
| Cc1nc2ccccn2c(=O)c1CCN1CCC(C(=O)c2ccc(F)cc2)CC1 [Pirenperone] (stock concentration (mM, diluted 1:100): 10) | 2.21 (inactive) |
| CN(C)CCOC(c1ccccc1)c1ccccc1 [Diphenhydramine hydrochloride] (stock concentration (mM, diluted 1:100): 10) | 8.82 (active) |
| COc1cc(C[C@@H](CO)[C@H](CO)Cc2ccc(O)c(OC)c2)ccc1O [Secoisolariciresinol] (stock concentration (mM, diluted 1:100): 10) | -0.73 (inactive) |
| CN(CCOc1ccc(CC2SC(=O)NC2=O)cc1)c1ccccn1 (stereo not given) [Rosiglitazone maleate] (stock concentration (mM, diluted 1:100): 7.6) | 0.95 (inactive) |
| CN(C)CCC[C@@]1(c2ccc(F)cc2)OCc2cc(C#N)ccc21 [Escitalopram oxalate] (stock concentration (mM, diluted 1:100): 7.9) | 6.6 (active) |
| Nc1ccc2cn[nH]c2c1 [6-Aminoindazole] (stock concentration (mM, diluted 1:100): 10) | -0.24 (inactive) |
